Results filed as inconclusive are left out. Calls of active or inactive are those of the source.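 Rule for the calls, unless noted: active = inhibition above the screen-wide mean plus 3 SD, about 51%; inactive = the rest.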

The nature of assay [1]: rapamycin-like changes in RPL19A-GFP expression – cell-based, S. cerevisiae, multiplex flow cytometry, primary screen (AID 1862; in the data active = percent of DMSO control GFP below about 86%;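 note: lower values mimic rapamycin by blocking the RPL19A rise seen in DMSO cells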). The settings on record: S. cerevisiae RPL19A-GFP strain, flow cytometry fluorescence, 3 h; at 10 µM; stronger effect = lower value.
Assay [2] can be described thus: TOR pathway GLN3 branch reporter MEP2-GFP changes – S. cerevisiae, multiplex flow cytometry, primary screen (AID 1867;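 active = GFP response, as percent of the DMSO control, above the screen-wide mean plus 3 SD, about 139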;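 note: median GFP channel fluorescence of barcode-gated MEP2-GFP cells measured by flow cytometry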). The settings on record: S. cerevisiae MEP2-GFP strain, 3 h, at 10 µM, stronger effect = higher value, 100% means same as DMSO wells.
Assay [3] is described as follows: TOR pathway RTG branch CIT2 reporter changes – S. cerevisiae, GFP fusion, multiplex flow cytometry, primary screen (AID 1870;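 active = percent response above a set limit, the screen-wide mean plus 3 SD, cut at about 130% in these data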;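 note: barcoded CIT2-GFP strain pooled with four other GFP strains with rapamycin as positive control; median GFP fluorescence per well over plate mean of DMSO wells so 100% = DMSO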). To be noted: S. cerevisiae CIT2-GFP expression, 3 h, at 10 µM, stronger effect = higher value.
Assay [4] in a line: TOR pathway LAP4-GFP level changes – S. cerevisiae, multiplex flow cytometry, primary screen (AID 1873;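 active = GFP signal, as percent of the solvent control, above the screen mean plus 3 SD, about 149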). To be noted: S. cerevisiae LAP4-GFP expression, 3 h, at 10 µM, stronger effect = higher value.
Assay [5] in a line: yeast AGP1-GFP level changes, GLN3 branch – cell-based, multiplex flow cytometry, S. cerevisiae, primary screen (AID 1887;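 active = GFP signal above the screen-wide mean plus 3 SD, that is over about 124.5% of the solvent control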;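 note: AGP1-GFP fusion strain of S. cerevisiae within a five-strain barcoded multiplex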). To be noted: 3 h, at 10 µM, stronger effect = higher value.
Assay [6] can be described thus: reduced mouse 2C T cell binding to pMHC/ICAM-1 vesicles – MLPCN validation set, flow cytometry, LFA-1/ICAM-1 modulator project, pilot screen (AID 2523;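 active = response below a set limit, under 55% cells CD8-positive and vesicle-bound, and CD8 cells' 90th-percentile brightness under 279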;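 for vesicle binding response: mean PE anti-B7-1 fluorescence of CD8+ cells relative to row control; 100% = QL9-loaded vesicles with DMSO vehicle in the same plate row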). To be noted: 2C mouse CD8+ T cells, at 7 µM, stronger effect = lower value; double positive events: measured here: CD8+/vesicle+ event percentage.
The target of assay [7] is Integrin beta-1 (Homo sapiens) + Integrin alpha-4 (Homo sapiens) (UniProt P13612+P05556). The experiment in a line: alpha4beta1 integrin LIBS antibody binding reduction – U937 cells, HUTS-21 mAb, flow cytometry, validation set, VLA-4 allosteric modulator project, pilot screen (AID 2674;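 active = inhibition above 50%, about 3 SD of the validation set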;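 note: antibody binding induced by the VLA-4 ligand LDV present at three times its Kd; 0% = LDV ligand with antibody and no compound and 100% = antibody without LDV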). The settings on record: HUTS-21 LIBS mAb binding, at 6.7 µM, stronger effect = higher value, binding induced by LDV ligand.
Chain of Integrin beta-1 (Homo sapiens) + Integrin alpha-4 (Homo sapiens) (P05556 whole entry, looked up): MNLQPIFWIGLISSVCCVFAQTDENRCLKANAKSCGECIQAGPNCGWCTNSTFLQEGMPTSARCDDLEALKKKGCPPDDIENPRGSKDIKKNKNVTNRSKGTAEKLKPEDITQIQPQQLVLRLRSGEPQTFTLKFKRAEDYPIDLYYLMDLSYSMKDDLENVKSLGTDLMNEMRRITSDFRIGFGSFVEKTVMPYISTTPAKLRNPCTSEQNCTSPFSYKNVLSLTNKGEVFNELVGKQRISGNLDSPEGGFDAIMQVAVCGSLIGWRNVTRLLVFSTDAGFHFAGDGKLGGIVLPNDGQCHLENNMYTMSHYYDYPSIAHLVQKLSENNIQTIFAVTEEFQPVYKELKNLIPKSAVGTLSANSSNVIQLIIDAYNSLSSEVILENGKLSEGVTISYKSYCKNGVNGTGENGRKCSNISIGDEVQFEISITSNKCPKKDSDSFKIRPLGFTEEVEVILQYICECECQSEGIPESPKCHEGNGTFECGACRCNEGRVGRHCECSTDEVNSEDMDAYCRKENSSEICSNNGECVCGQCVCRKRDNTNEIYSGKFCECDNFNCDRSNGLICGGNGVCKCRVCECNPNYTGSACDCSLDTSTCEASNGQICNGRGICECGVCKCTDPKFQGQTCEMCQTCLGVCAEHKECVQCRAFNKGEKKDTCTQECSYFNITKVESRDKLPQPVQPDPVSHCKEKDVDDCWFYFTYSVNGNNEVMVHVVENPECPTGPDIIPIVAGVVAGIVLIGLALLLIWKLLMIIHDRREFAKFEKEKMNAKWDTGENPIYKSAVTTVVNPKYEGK
Chain of Integrin beta-1 (Homo sapiens) + Integrin alpha-4 (Homo sapiens) (P13612 whole entry, looked up): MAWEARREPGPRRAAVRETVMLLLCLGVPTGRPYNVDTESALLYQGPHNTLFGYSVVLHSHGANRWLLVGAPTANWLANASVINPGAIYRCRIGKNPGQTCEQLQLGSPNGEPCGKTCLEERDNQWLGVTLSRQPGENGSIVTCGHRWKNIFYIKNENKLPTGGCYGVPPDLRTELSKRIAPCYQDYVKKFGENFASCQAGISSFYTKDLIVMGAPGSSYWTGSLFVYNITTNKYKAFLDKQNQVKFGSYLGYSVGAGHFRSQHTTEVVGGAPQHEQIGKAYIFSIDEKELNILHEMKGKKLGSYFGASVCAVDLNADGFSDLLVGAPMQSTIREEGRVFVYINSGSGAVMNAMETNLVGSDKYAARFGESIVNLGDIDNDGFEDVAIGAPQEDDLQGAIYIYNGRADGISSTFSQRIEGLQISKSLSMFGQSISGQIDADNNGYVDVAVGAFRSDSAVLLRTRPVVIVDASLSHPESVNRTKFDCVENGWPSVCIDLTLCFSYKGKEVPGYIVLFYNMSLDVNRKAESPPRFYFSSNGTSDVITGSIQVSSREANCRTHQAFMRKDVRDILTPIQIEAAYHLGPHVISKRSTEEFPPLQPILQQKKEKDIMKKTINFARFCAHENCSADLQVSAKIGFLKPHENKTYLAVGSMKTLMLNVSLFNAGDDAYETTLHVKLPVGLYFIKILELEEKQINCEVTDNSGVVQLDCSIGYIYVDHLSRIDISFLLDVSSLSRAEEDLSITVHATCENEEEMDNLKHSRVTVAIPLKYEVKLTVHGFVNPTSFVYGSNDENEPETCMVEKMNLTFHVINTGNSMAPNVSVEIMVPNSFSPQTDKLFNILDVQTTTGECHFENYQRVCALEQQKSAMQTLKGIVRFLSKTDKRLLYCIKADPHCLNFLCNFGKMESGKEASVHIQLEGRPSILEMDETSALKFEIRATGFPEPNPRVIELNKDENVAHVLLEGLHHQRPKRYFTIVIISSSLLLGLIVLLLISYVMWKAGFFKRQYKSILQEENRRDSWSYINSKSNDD

Assay [8] in a line: calorie-restriction mimetic ROS inhibitors, yeast – validation compound set, pilot screen (AID 2706;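 active = superoxide response below 65% of plate, a cut near 3 SD across the whole screen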;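 note: yeast exposed to compound for one week at 30 degrees C before staining; 100% = mean of all compound wells on the same plate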). To be noted: S. cerevisiae aging, superoxide DHE fluorescence; at 10 µM, stronger effect = lower value.
In assay [9] the target is Beta-adrenergic receptor kinase 1 (Homo sapiens) (UniProt P25098). The experiment in a line: GRK2 binders displacing RNA aptamer, biochemical, validation, human GRK2, bead flow cytometry (AID 488806;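 active = aptamer binding inhibition above 30%, about 3 SD of noise from non-fluorescent compounds; inactive = inhibition at or below 30%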). To be noted: bead-bound GRK2, FAM-aptamer displacement, at 10 µM, stronger effect = higher value.
Chain of Beta-adrenergic receptor kinase 1 (Homo sapiens) (P25098 whole entry, looked up): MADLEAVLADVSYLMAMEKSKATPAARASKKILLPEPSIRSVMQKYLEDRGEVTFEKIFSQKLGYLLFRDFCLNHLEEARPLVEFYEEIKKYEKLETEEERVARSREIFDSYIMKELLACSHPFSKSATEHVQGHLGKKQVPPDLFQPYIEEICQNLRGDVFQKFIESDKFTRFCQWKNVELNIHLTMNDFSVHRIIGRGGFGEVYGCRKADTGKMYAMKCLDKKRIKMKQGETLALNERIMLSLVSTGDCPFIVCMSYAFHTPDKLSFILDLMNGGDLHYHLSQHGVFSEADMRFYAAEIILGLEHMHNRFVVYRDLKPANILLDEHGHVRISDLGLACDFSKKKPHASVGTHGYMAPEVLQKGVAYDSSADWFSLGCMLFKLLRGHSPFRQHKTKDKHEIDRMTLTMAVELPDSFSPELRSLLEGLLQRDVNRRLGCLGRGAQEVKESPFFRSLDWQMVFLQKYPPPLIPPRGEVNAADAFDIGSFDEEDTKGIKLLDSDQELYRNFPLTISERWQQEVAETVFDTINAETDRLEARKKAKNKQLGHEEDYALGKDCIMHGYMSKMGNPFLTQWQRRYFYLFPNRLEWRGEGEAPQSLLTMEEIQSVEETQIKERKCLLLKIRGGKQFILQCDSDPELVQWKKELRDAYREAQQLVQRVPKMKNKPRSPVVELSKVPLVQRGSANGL
In assay [10] the target is AP-2 complex subunit beta (Homo sapiens) (UniProt P63010). The experiment in a line: beta-arrestin/AP2 interaction blockers – biochemical, validation set, GST-AP2 beads, flow cytometry, pilot screen (AID 504541;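 active = inhibition above 54%, about 3 SD of non-fluorescent compounds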;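 note: AP2 carries R879A mutation and is captured from E. coli lysate; bead-bound FITC arrestin peptide fluorescence measuring arrestin peptide binding to AP2; 0% = DMSO wells and 100% = excess unlabeled arrestin peptide control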). The settings on record: FITC arrestin peptide, at 10 µM, stronger effect = higher value, AP2 beta2 appendage fragment, R879A mutant.
Chain of AP-2 complex subunit beta (Homo sapiens) (P63010 whole entry, looked up, the tested form may be a part, one chain of several): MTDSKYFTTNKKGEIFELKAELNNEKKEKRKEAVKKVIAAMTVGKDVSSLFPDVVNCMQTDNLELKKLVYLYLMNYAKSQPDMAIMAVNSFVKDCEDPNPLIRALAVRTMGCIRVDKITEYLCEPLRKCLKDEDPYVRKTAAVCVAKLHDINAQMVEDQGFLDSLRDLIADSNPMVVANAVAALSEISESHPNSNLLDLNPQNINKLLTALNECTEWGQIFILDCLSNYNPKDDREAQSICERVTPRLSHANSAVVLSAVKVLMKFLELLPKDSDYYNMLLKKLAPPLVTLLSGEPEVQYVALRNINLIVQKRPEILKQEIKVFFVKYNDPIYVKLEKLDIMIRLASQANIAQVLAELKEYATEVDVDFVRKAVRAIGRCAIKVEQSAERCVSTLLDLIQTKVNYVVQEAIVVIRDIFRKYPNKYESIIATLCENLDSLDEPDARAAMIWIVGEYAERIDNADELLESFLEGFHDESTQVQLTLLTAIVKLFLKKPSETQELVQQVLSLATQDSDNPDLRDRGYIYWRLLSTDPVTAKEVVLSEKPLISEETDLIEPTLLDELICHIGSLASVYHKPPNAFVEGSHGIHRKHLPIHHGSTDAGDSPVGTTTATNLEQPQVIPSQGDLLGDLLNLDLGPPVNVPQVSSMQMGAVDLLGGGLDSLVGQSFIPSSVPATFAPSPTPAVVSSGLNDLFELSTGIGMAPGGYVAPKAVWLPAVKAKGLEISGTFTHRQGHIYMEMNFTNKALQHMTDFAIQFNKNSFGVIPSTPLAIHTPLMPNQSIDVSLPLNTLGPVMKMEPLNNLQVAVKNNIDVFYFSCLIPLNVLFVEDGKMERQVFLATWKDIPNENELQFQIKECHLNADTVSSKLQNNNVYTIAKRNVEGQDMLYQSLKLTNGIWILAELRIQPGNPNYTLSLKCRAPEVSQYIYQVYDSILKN
Assay [11] is described as follows: cytosolic pH regulators acting via V-ATPase – S. cerevisiae, pHLuorin, HTS validation (AID 504600; in the data active = response above about 15%;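 note: plate controls were DMSO for no effect and reference compound for full effect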). To be noted: V-ATPase proton transport, at 10 µM, stronger effect = higher value.
The subject of assay [12] is anti-desmoglein-3 scFv antibody binding to human DSG3. The experiment in a line: blockers of pathogenic pemphigus antibody–desmoglein-3 binding – biochemical, validation compound set, bead-based, flow cytometry, pilot screen (AID 588368;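 active = binding below the plate cutoff, the plate median minus 3 SD, with a reading above zero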;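 note: signal is the median channel fluorescence of bead-bound GFP antibody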). The settings on record: Protein G beads, DSG3-Fc, scFv-GFP binding, at 10 µM, stronger effect = lower value.
Assay [13] in a line: Nile Red efflux blockade in pump-expressing yeast – validation compound set, multiplex, phenotypic, pilot screen (AID 588506;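 active = efflux inhibition above 0.42, the validation set average plus 4 SD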;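 note: Nile Red retained in cells so higher fluorescence means more efflux inhibition; 0 = negative control wells and 1 = enniatin B 25 µM full block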). To be noted: S. cerevisiae pump-expressing triplex, Nile Red efflux flow cytometry; at 10 µM; stronger effect = higher value; the pumps come from Candida albicans.
The target in assay [14] is ATP-binding cassette sub-family B member 6 (Homo sapiens) (UniProt Q9NP58). The experiment in a line: blockers of ABCB6-driven porphyrin uptake – K562-ABCB6 cells, flow cytometry, validation set, pilot screen (AID 588550).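 Note: 0% = DMSO wells and 100% = benzethonium chloride 70 µM positive control.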 To be noted: K562-ABCB6 porphyrin accumulation, 1 h, at 10 µM, stronger effect = higher value.
Chain of ATP-binding cassette sub-family B member 6 (Homo sapiens) (Q9NP58 whole entry, looked up): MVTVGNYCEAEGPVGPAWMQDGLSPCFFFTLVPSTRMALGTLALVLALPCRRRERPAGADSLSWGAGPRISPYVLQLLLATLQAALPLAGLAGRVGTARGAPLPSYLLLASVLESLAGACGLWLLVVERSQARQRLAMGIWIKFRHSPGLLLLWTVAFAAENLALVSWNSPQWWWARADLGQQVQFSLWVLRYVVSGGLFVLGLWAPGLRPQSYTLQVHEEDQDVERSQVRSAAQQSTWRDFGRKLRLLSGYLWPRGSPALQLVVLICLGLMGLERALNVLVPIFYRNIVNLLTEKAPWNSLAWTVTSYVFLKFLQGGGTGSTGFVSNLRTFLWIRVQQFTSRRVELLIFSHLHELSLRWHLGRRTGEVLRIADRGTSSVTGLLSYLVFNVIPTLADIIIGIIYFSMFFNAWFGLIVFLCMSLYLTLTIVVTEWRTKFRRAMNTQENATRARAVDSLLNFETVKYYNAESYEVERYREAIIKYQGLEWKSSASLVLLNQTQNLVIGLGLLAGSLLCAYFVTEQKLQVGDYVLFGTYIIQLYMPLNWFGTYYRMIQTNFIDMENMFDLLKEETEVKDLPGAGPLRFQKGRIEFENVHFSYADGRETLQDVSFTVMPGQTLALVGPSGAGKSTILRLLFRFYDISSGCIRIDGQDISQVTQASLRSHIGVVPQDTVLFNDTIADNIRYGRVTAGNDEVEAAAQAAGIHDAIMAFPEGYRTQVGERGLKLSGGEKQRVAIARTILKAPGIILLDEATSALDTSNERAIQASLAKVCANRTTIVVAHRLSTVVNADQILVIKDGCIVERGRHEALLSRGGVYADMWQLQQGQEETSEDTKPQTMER
Assay [15] in a line: AML differentiation inducers, ER-HoxA9 marrow cells – cell-based, GFP/MAC1 double positive, flow cytometry, validation set, primary screen (AID 588685;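 active = differentiation response of at least 50%, scaled between solvent and reference control, from cells with both markers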;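 note: compound exposure lasts four days before antibody staining and flow analysis; 0% = DMSO wells and 100% = 5 µM fulvestrant positive control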). The settings on record: stronger effect = higher value, normalized: vehicle 0, fulvestrant 100.

In the case of `Cc1ccccc1C(OCCN(C)C)c1ccccc1` (stereo not given), in assay [1], the percent of DMSO control GFP is 101% (inactive). The GFP response vs DMSO in assay [2] is 98.9% (inactive); in [4], 85.3% (inactive). Moreover, in assay [3], the percent response of DMSO control was 102% (inactive). Further, in [5], the GFP response, % of DMSO was 94.6% (inactive). Besides, in assay [6], the double positive events came to 51.2%. In addition, the vesicle binding response in assay [6] is 111% (inactive). In addition, the inhibition in assay [7] was 10.9% (inactive); in assay [10], -8.71% (inactive); in assay [14] it was 4% (inactive). For the same molecule, the superoxide response (% of plate) in assay [8] is 106% (inactive). In addition, in assay [9], the aptamer binding inhibition was 1% (inactive). The response in assay [11] is 9.28% (inactive). In addition, in assay [12], the binding (% of control) is 98.7% (inactive). Moreover, in assay [13], the efflux inhibition (fraction of control) is 0.03 (inactive). Besides, the differentiation response in assay [15] was -22.8% (inactive).
On to `Cc1ccccc1-c1coc2cc(O)ccc2c1=O`, for which, in assay [1], the percent of DMSO control GFP is 98.5% (inactive). Besides, the GFP response vs DMSO was 96.9% (inactive) in [2] and 116% (inactive) in assay [4]. The percent response of DMSO control in assay [3] is 90% (inactive). The GFP response, % of DMSO in assay [5] is 97.3% (inactive). The double positive events in [6] amounted to 60.2%. Also, the vesicle binding response in assay [6] is 187% (inactive). Further, the inhibition in assay [7] was -21.7% (inactive); in assay [10], 30.2% (inactive); in assay [14], 8% (inactive). The superoxide response (% of plate) in assay [8] is 89.2% (inactive). Moreover, the aptamer binding inhibition in assay [9] was 4% (inactive). Also, the response in [11] is 0.4% (inactive). Besides, the binding (% of control) in assay [12] is 99.1% (inactive). In assay [13], the efflux inhibition (fraction of control) is -0.05 (inactive). Also, the differentiation response in assay [15] is -14.7% (inactive).
On to `Nc1ccc(N)c(C(=O)O)c1`, for which the percent of DMSO control GFP in assay [1] was 100% (inactive). The GFP response vs DMSO was 99.9% (inactive) in [2] and 85.3% (inactive) in assay [4]. Besides, the percent response of DMSO control in [3] is 110% (inactive). The GFP response, % of DMSO in assay [5] was 90.3% (inactive). In [6], the double positive events came to 50%. The vesicle binding response in assay [6] is 122% (inactive). The inhibition in [7] was -3.04% (inactive); in assay [10] it was 92.2% (active); in assay [14] it was 8% (inactive). Besides, the superoxide response (% of plate) in assay [8] was 79% (inactive). Further, the aptamer binding inhibition in assay [9] was 92% (active). In addition, the response in assay [11] was -0.99% (inactive). Also, the binding (% of control) in [12] was 2.29% (active). For the same molecule, the efflux inhibition (fraction of control) in [13] is -0.24 (inactive). Also, in assay [15], the differentiation response was -5.05% (inactive).
As for `COc1ccc(CC(=O)c2c(O)cc(O)cc2O)cc1OC`, the percent of DMSO control GFP in assay [1] was 103% (inactive). In addition, the GFP response vs DMSO in assay [2] is 110% (inactive); in [4] it was 101% (inactive). For the same molecule, the percent response of DMSO control in assay [3] was 98.8% (inactive). Moreover, the GFP response, % of DMSO in [5] is 97.5% (inactive). Besides, in assay [6], the double positive events came out at 58.4%. In addition, in assay [6], the vesicle binding response was 171% (inactive). Moreover, the inhibition in assay [7] was 1.62% (inactive); in [10], 49.5% (inactive); in assay [14] it was 3% (inactive). Also, the superoxide response (% of plate) in assay [8] was 102% (inactive). Besides, the aptamer binding inhibition in assay [9] is 1% (inactive). In addition, the response in [11] was -6.13% (inactive). In addition, in assay [12], the binding (% of control) was 100% (inactive). Also, the efflux inhibition (fraction of control) in assay [13] was 0.18 (inactive). In assay [15], the differentiation response is 27.2% (inactive).
In the case of `COc1ccc(CNC(=O)C2CCN(C(=O)[C@@H](CC(C)C)NC(=O)OC(C)(C)C)CC2)cc1`, in [1], the percent of DMSO control GFP was 98.3% (inactive). Also, the GFP response vs DMSO in assay [2] is 90.8% (inactive); in [4] it was 92.3% (inactive). In assay [3], the percent response of DMSO control was 98.8% (inactive). The GFP response, % of DMSO in assay [5] is 92.7% (inactive). The double positive events in [6] was found to be 63.6%. Moreover, the vesicle binding response in assay [6] was 326% (inactive). Also, the inhibition in [7] is 14.7% (inactive); in [10], -7.96% (inactive); in assay [14], 8% (inactive). In addition, the superoxide response (% of plate) in assay [8] is 98.6% (inactive). In addition, in assay [9], the aptamer binding inhibition was 1% (inactive). Also, the response in [11] was -2.19% (inactive). Besides, the binding (% of control) in assay [12] is 98.7% (inactive). Moreover, in [13], the efflux inhibition (fraction of control) is -0.09 (inactive). Also, the differentiation response in [15] was 3.03% (inactive).

The values are drawn from PubChem BioAssay.
